Assay results: PubChem BioAssay (NCI)
About 83,000 compounds went through this panel and 20% of them were active in at least one assay; those are over-represented in the sample as a whole.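 A percent growth of 40 corresponds to 60% growth inhibition; 0 means no net growth; -100 means all cells died. Active threshold: below 10.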 Unmarked numbers belong to inactive results. Calls of active or inactive are those of the source.

Assays:
Assay in all cases: NCI-60 one-dose screen, 48 h (100 = growth as untreated, 0 = no growth, -100 = all killed)
Details in all cases: 10 µM unless noted
EKVX NSCLC = test system: EKVX NSCLC
SN12C renal = test system: SN12C renal
UO-31 renal = test system: UO-31 renal
TK-10 renal = test system: TK-10 renal
ACHN renal = test system: ACHN renal
CAKI-1 renal = test system: CAKI-1 renal
CCRF-CEM leukemia = test system: CCRF-CEM leukemia
MOLT-4 leukemia = test system: MOLT-4 leukemia
SR leukemia = test system: SR leukemia
A498 renal = test system: A498 renal

| Compound | growth (EKVX NSCLC) | growth (SN12C renal) | growth (UO-31 renal) | growth (TK-10 renal) [%] | growth (ACHN renal) | growth (CAKI-1 renal) | growth (CCRF-CEM leukemia) | growth (MOLT-4 leukemia) | growth (SR leukemia) | growth (A498 renal) |
| --- | --- | --- | --- | --- | --- | --- | --- | --- | --- | --- |
| COc1ccc(C(=O)/C=C/c2ccc(OCc3ccc(Cl)cc3)c(OC)c2)cc1OC | 62.2% | 76.6% | 54.1% | 110 | 73.4% | 59.7% | 22.5% | 38.6% | 7.68% (active) |  |
| COc1cc(/C=C/C(=O)c2cc(OC)c(OC)c(OC)c2)ccc1OCc1ccccc1 | 51.6% | 69.7% | 45.5% | 153 | 60% | 42% | 4.39% (active) | 26.2% | 6.67% (active) |  |
| C=CCn1c(SCC(=O)c2ccccc2)nnc1-c1c[nH]c2ccccc12 | 95.8% | 92.7% | 65.7% | 144 | 93.8% | 83.1% | 91.2% | 92.8% | 76.5% |  |
| C#Cc1nc(C2=C(C)C(O)CC2)cs1 (centres undefined) | 113% | 101% | -66.1% (active) | 151 | 94.7% | 110% | 102% | 95.1% | 78.7% |  |
| Cn1cc(-c2cc(N)n3nc(-c4cn(C)c5ccc(Br)cc45)cc3n2)c2cc(Br)ccc21 | 90.7% | 90.3% | 81.8% | 133 | 92.2% | 79% |  | 48.9% | -13.5% (active) | 102% |
| CCCC(=O)NC(c1ccc(N(CC)CC)cc1)c1cc(C)c2cccnc2c1O (centres undefined) | 19.2% | 26.6% | 3.42% (active) | 31.6 | 10.7% | 18.7% | 6.15% (active) | 8.44% (active) | 5.57% (active) |  |
| C#Cc1nc(C2=C(C)C(OC(=O)CCC(=O)O)CC2)cs1 (centres undefined) | 99.2% | 101% | -19.3% (active) | 157 | 103% | 101% | 93.9% | 106% | 64.1% |  |
| COc1cc(/C=C/C(=O)c2ccc(Cl)cc2)ccc1Oc1nc(NCCO)nc(N2CCOCC2)n1 | 99.6% | 96.6% | 76.7% | 110 | 98.8% | 94.2% | 78.4% | 78.6% | 9.04% (active) |  |
| COc1cc(OC)c(S(=O)(=O)NNC(=O)c2ccncc2)cc1C(=O)/C=C/c1ccc(C)cc1 | 85.7% | 95.8% | 77.5% | 145 | 98.1% | 72.4% | 8.66% (active) | 42.2% | 21.9% |  |
| N#Cc1nc(-c2ccccc2)oc1N1CC[C@@H](CO)C1 | 98.5% | 98.1% | 86.3% | 123 | 95.9% | 91.5% | 93.6% | 101% | 84.6% |  |
| NS(=O)(=O)c1cccc(Nc2nc(SCC(=O)c3ccc(Br)cc3)nc3ccccc23)c1 | 64.8% | 74.9% | 59.6% | 124 | 28% | -11.3% (active) | 68.6% | 44% | 37.1% |  |
| COc1ccc(CNS(=O)(=O)/N=C2\NC(=O)NC2=C(Cl)Cl)cc1 | 83.2% | 20.7% | 48.9% | 41.6 | 32.7% | 45.9% |  | 19% | 20.5% | -9.6% (active) |
| C#Cc1nc(C2=C(C)C(=O)/C(=N/OC(C)=O)C2)cs1 | 97.5% | 99% | -92.1% (active) | 151 | 26.3% | 58.5% | 80.8% | 87.7% | 13.4% |  |
| Cc1cc(C(NC(=O)CCCCCNc2cccc3c2C(=O)N(C2CCC(=O)NC2=O)C3=O)c2cccnc2)c(O)c2ncccc12 (centres undefined) | 34.3% | 20.1% | 18.7% | 19.2 | 35.6% | 14.2% | -4.83% (active) | 1.29% (active) | 11.6% |  |
| O=C(N/N=C/c1ccc[nH]1)c1[nH]c2ccc(Br)cc2c1-c1ccccc1 | 24.4% | 28.7% | 12.3% | 44.5 | 12.2% | 21.2% | 5.27% (active) | 5.94% (active) | 1.89% (active) |  |
| COC(=O)c1ccc(NC(=S)N2CCc3ccc([N+](=O)[O-])cc3C2)cc1O | 99.2% | 99.8% | 85.5% | 137 | 95.4% | 92.7% | 94.9% | 91.7% | 95.5% |  |
| O=C(N/N=C/c1ccc([N+](=O)[O-])o1)c1[nH]c2ccc(Br)cc2c1-c1ccccc1 | 39.2% | 21.9% | 30.9% | 78.7 | 16.1% | 20.3% | 7.85% (active) | 5.69% (active) | 6.28% (active) |  |
| O=C(Oc1ccc2ccc(=O)oc2c1)c1ccc(Cl)cc1 | 99.2% | 98.7% | 86.7% | 125 | 106% | 98.5% | 103% | 106% | 96.6% |  |
| COc1ccc(/C=C2\SC(=Nc3cc(C)[nH]n3)NC2=O)cc1 | 91.5% | 96% | 75.3% | 102 | 88.1% | 83.4% | 86.7% | 94% | 82% |  |
| Nc1c(C(=O)Nc2ccc(C(F)(F)F)cc2)sc2nc(-c3cnccn3)cc(-c3cccs3)c12 | 76.1% | 94.9% | 59.5% | 174 | 43.3% | 16.2% | 84.7% | 75.7% | 66.3% |  |
| Nc1nc(N)c2c(n1)NC(c1ccc(C(F)(F)F)cc1)CC(c1ccc(Nc3nc(NCCO)nc(Nc4ccc(Cl)cc4)n3)cc1)=N2 (centres undefined) | -47.3% (active) | -40.2% (active) | -48.6% (active) | 91.1 | -90.2% (active) | -88.1% (active) | -5.25% (active) | -15.2% (active) | -31.7% (active) |  |
